Test results as given in PubChem BioAssay.
Values joined by “and” are separate entries in the source; they are usually repeats but may differ in a detail not shown here. Equal entries are not always repeated. Records with an inconclusive call do not appear. Active and inactive are the calls of the source.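 Rule for the calls, unless noted: active = normalized viability below 100% at a tested concentration; inactive = the rest.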

How the values were obtained:
[1] = drug combination growth inhibition, ovarian cancer – cell-based, oncology-focused library, rucaparib conditional, profiling panel (AID 1508598); conditions: patient-derived ovarian cancer cells, CellTiter-Glo viability, 144 h, stronger effect = lower value
[2] = galactose survival enhancers in mitochondrial complex I cybrids – cell-based, galactose medium, ATP luminescence, primary screen (AID 1645843;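 active = z-score of at least 1.8 in each of two replicates, scored against plate mean and spread of sample wells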;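 note: positive z means more ATP and so rescue of galactose-driven cybrid death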); conditions: complex I mutant cybrid cells, 72 h, stronger effect = higher value
[3] = test system: Aerobactin synthetase IucA (Klebsiella pneumoniae); assay: inhibition of K. pneumoniae IucA enzyme – biochemical, Tocris library, absorbance (AID 1345561; call rule not given here;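 note: 100% = enzyme without compound and 0% = no enzyme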); conditions: purified IucA enzyme assay, absorbance (OD) read-out; stronger effect = lower value;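 tested at 8 µM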
[4] = viability loss in pontine glioma line – cell-based, SU-DIPG-XVII, MIPE5.0, CellTiter-Glo, qHTS, dose response (AID 1347060; cut-off not given, nearly all actives have AC50 up to about 26 µM;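 for AC50: cells exposed to compound for 48 hours before viability readout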); conditions: CellTiter-Glo ATP luminescence
[5] = viability loss in pontine glioma line – cell-based, SU-DIPG-IV, MIPE4.0, CellTiter-Glo, qHTS, dose response (AID 1347063; cut-off not given, nearly all actives have AC50 up to about 30 µM;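 note: compound exposure lasted 48 hours before the viability readout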); conditions: CellTiter-Glo ATP luminescence
[6] = viability loss with induced miR-34 in A549 – imaging, A549 dox-inducible miR-34, nuclei and caspase counts, primary screen (AID 1347080;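 active = compounds whose cell count with miR-34 switched on is under 0.7 times the count with it off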); conditions: A549 miR-34 inducible, Hoechst nuclei count, 48 h
[7] = MELAS cybrid and Rieske KO viability enhancers – cell-based, MELAS cybrids, Rieske KO mouse fibroblasts, CellTiter-Glo, primary screen (AID 1508586;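 active = mean z-score across replicates of 1.96 or higher in either the MELAS or the Rieske mutant cell line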;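 note: z relative to plate mean and SD of compound and empty wells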); conditions: low glucose
[8] = viability loss in pontine glioma line – cell-based, JHH-DIPG-1, MIPE4.0, CellTiter-Glo, qHTS, dose response (AID 1347062; cut-off not given, nearly all actives have AC50 up to about 27 µM;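 for AC50: cells exposed to compound for two days before readout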); conditions: JHH-DIPG-1 viability, CellTiter-Glo ATP luminescence
[9] = viability loss in pontine glioma line – cell-based, SU-DIPG-XIII, MIPE5.0, CellTiter-Glo, qHTS, dose response (AID 1347064; cut-off not given, nearly all actives have AC50 up to about 23 µM;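 for AC50: cells exposed to compound for 48 hours before the viability read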); conditions: CellTiter-Glo ATP luminescence
[10] = JHH-DIPG-1 glioma cell viability, MIPE5.0 library, CellTiter-Glo luminescence, qHTS (AID 1347067; cut-off not given, nearly all actives have AC50 up to about 26 µM;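 note: cells exposed to compound for 48 hours before readout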); conditions: JHH-DIPG-1 glioma viability, CellTiter-Glo ATP luminescence
[11] = growth inhibition of DIPG cells – cell-based, MIPE5.0 library, qHTS (AID 1347068; cut-off not given, nearly all actives have IC50 up to about 30 µM;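 for IC50: cells exposed to compound for 48 hours before viability readout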); conditions: SU-DIPG-XXV viability
[12] = viability loss in pontine glioma line – cell-based, SU-DIPG-XIII, MIPE4.0, CellTiter-Glo, qHTS, dose response (AID 1347061; cut-off not given, nearly all actives have AC50 up to about 37 µM;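 note: cells exposed to compound for 48 hours before readout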); conditions: CellTiter-Glo ATP luminescence
[13] = viability loss in pontine glioma line – cell-based, SU-DIPG-XXV, MIPE5.0, CellTiter-Glo, qHTS, dose response (AID 1347065; cut-off not given, nearly all actives have AC50 up to about 26 µM;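 note: cells exposed to compound for 48 hours before ATP readout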); conditions: CellTiter-Glo ATP luminescence
[14] = growth inhibition of DIPG cells – cell-based, MIPE4.0 library, CellTiter-Glo luminescence, qHTS (AID 1347066; cut-off not given, nearly all actives have AC50 up to about 30 µM;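 note: cells exposed to compound for 48 hours before readout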); conditions: SU-DIPG-VI viability, CellTiter-Glo ATP luminescence
[15] = compounds altering HSF1 focus formation in cells – imaging, Selleck Cancer Library (AID 1347162; in the data active = plate-normalised HSF1 focus index below about 0.46); conditions: human cells, HSF1 nuclear foci imaging, at 10 µM; SSMD: measured here: HSF1 foci SSMD mean; cell count: measured here: cell number; plate-normalised HSF1 focus index: stronger effect = lower value
[16] = P. berghei load reduction in hepatocytes – cell-based, HepG2, luciferase luminescence, HepG2 viability, primary screen (AID 624349; in the data active = parasite load remaining mostly below about 12%, no sharp cut-off; inactive = mostly above about 10%;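 note: 100% = mean of DMSO negative control wells on the same plate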); conditions: P. berghei liver stage in HepG2, luciferase luminescence, concentration not given here; parasite load remaining: stronger effect = lower value; viability: measured here: HepG2 viability without parasites
[17] = at 0.0195 µM, OCI-C5x cells, with rucaparib 10 µM, 100% = cells with rucaparib alone
[18] = at 0.0195 µM, OCI-C5x cells, without rucaparib
[19] = at 0.0195 µM, OCI-P5x cells, with rucaparib 20 µM, 100% = cells with rucaparib alone
[20] = at 0.0195 µM, OCI-P5x cells, without rucaparib
[21] = at 0.0781 µM, OCI-C5x cells, with rucaparib 10 µM, 100% = cells with rucaparib alone
[22] = at 0.0781 µM, OCI-C5x cells, without rucaparib
[23] = at 0.0781 µM, OCI-P5x cells, with rucaparib 20 µM, 100% = cells with rucaparib alone
[24] = at 0.0781 µM, OCI-P5x cells, without rucaparib
[25] = at 0.313 µM, OCI-C5x cells, with rucaparib 10 µM, 100% = cells with rucaparib alone
[26] = at 0.313 µM, OCI-C5x cells, without rucaparib
[27] = at 0.313 µM, OCI-P5x cells, with rucaparib 20 µM, 100% = cells with rucaparib alone
[28] = at 0.313 µM, OCI-P5x cells, without rucaparib
[29] = at 1.25 µM, OCI-C5x cells, with rucaparib 10 µM, 100% = cells with rucaparib alone
[30] = at 1.25 µM, OCI-C5x cells, without rucaparib
[31] = at 1.25 µM, OCI-P5x cells, with rucaparib 20 µM, 100% = cells with rucaparib alone
[32] = at 1.25 µM, OCI-P5x cells, without rucaparib
[33] = at 5 µM, OCI-C5x cells, with rucaparib 10 µM, 100% = cells with rucaparib alone
[34] = at 5 µM, OCI-C5x cells, without rucaparib
[35] = at 5 µM, OCI-P5x cells, with rucaparib 20 µM, 100% = cells with rucaparib alone
[36] = at 5 µM, OCI-P5x cells, without rucaparib
[37] = stronger effect = lower value, cell number ratio, induced over uninduced
[38] = measured here: relative caspase fold change +Dox/-Dox
[39] = measured here: total cells with miR-34 induction, stronger effect = lower value
[40] = measured here: total cells without miR-34 induction
[41] = MELAS cybrid survival, CellTiter-Glo 48 h, stronger effect = higher value
[42] = Rieske KO mouse fibroblast survival, CellTiter-Glo 72 h

N#Cc1c(O)c2c(-c3ccc(-c4ccccc4O)cc3)csc2[nH]c1=O
active: viability [1, 35] 92.2% | viability [1, 36] 90.6%
inactive: viability [1, 17] 112% | viability [1, 18] 122% | viability [1, 19] 116% | viability [1, 20] 114% | viability [1, 21] 113% | viability [1, 22] 127% | viability [1, 23] 119% | viability [1, 24] 115% | viability [1, 25] 115% | viability [1, 26] 134% | viability [1, 27] 117% | viability [1, 28] 118% | viability [1, 29] 112% | viability [1, 30] 140% | viability [1, 31] 107% | viability [1, 32] 107% | viability [1, 33] 118% | viability [1, 34] 135% | z-score [2] 1.98

CCc1c2c(nc3ccc(O)cc13)-c1cc3c(c(=O)n1C2)COC(=O)[C@]3(O)CC
-0.363: z-score [7, 42]
1510 and 2070: cell count [6, 39]
1960 and 2080: cell count [6, 40]
active: AC50 [4] 0.00833 µM | AC50 [5] 0.0296 µM
3.45 and 2.11: fold change [6, 38]
inactive: remaining activity [3] 107% | fold change [6, 37] 0.769 and 0.994 | z-score [7, 41] 0.182 | z-score [2] -0.66

COc1ccc([C@@H]2CNC(=O)C2)cc1OC1CCCC1
8940: cell count [6, 39]
inactive: remaining activity [3] 102% | outcome [4] | outcome [8] | outcome [9] | outcome [10] | outcome [11] | fold change [6, 37] 0.954 | z-score [2] -0.11
0.878: fold change [6, 38]
9370: cell count [6, 40]

O=c1[nH]nc(Sc2ncc([N+](=O)[O-])s2)n1-c1ccc2c(c1)OCCO2
inactive: remaining activity [3] 125% | fold change [6, 37] 1.25 | plate-normalised HSF1 focus index [15] 0.592 | z-score [2] -0.705
1660: cell count [6, 40]
0.969: fold change [6, 38]
active: AC50 [4] 3.72 µM | AC50 [12] 5.9 µM | AC50 [8] 5.26 µM | AC50 [9] 3.72 µM | AC50 [13] 2.35 µM | AC50 [14] 2.64 µM | AC50 [10] 2.95 µM | IC50 [11] 23.5 µM
-8.15: SSMD [15]
5980: cell count [15]
2070: cell count [6, 39]

O=Nc1c(-c2c(O)[nH]c3cc(Br)ccc23)[nH]c2ccccc12
active: AC50 [4] 8.33 µM | AC50 [8] 20.9 µM | AC50 [5] 3.32 µM | AC50 [9] 14.8 µM | AC50 [13] 7.42 µM | AC50 [14] 20.9 µM | AC50 [10] 14.8 µM | IC50 [11] 10.5 µM
92.7%: viability [16]
inactive: parasite load remaining [16] 17.4% | remaining activity [3] 107% | outcome [12] | z-score [7, 41] -0.015 | z-score [2] -1.29 and -0.705
1.62: z-score [7, 42]

O=C(O)c1ccc(-c2c[nH]c3ncc(-c4ccccc4)cc23)cc1C1CCCC1
1.9: SSMD [15]
inactive: remaining activity [3] 108% | outcome [4] | outcome [8] | outcome [9] | outcome [13] | outcome [10] | fold change [6, 37] 0.863 and 0.894 | plate-normalised HSF1 focus index [15] 1.11 | z-score [7, 41] -0.208 | viability ([1]; at 0.000305 µM, OCI-C5x cells, with rucaparib 10 µM, 100% = cells with rucaparib alone) 113% | viability ([1]; at 0.000305 µM, OCI-C5x cells, without rucaparib) 105% | viability ([1]; at 0.00122 µM, OCI-C5x cells, with rucaparib 10 µM, 100% = cells with rucaparib alone) 106% | viability ([1]; at 0.00122 µM, OCI-C5x cells, without rucaparib) 118% | viability ([1]; at 0.00488 µM, OCI-C5x cells, with rucaparib 10 µM, 100% = cells with rucaparib alone) 112% | viability ([1]; at 0.00488 µM, OCI-C5x cells, without rucaparib) 120% | viability ([1]; at 0.00488 µM, OCI-P5x cells, with rucaparib 20 µM, 100% = cells with rucaparib alone) 101% | viability ([1]; at 0.00488 µM, OCI-P5x cells, without rucaparib) 100% | viability [1, 17] 118% | viability [1, 18] 115% | viability [1, 20] 103% | viability [1, 22] 112% | viability [1, 24] 103% | viability [1, 26] 116% | viability [1, 27] 102% | viability [1, 28] 102% | viability [1, 30] 105% | z-score [2] 0.065
0.684 and 1.96: fold change [6, 38]
-2.05: z-score [7, 42]
6900: cell count [15]
3460 and 4530: cell count [6, 40]
active: AC50 [5] 0.372 µM | viability ([1]; at 0.000305 µM, OCI-P5x cells, with rucaparib 20 µM, 100% = cells with rucaparib alone) 85.9% | viability ([1]; at 0.000305 µM, OCI-P5x cells, without rucaparib) 89.5% | viability ([1]; at 0.00122 µM, OCI-P5x cells, with rucaparib 20 µM, 100% = cells with rucaparib alone) 90% | viability ([1]; at 0.00122 µM, OCI-P5x cells, without rucaparib) 99.6% | viability [1, 19] 97.8% | viability [1, 21] 95.5% | viability [1, 23] 95.2% | viability [1, 25] 91.3% | viability [1, 29] 88.1% | viability [1, 31] 93.8% | viability [1, 32] 93.3% | viability [1, 33] 65.2% | viability [1, 34] 60.5% | viability [1, 35] 92.6% | viability [1, 36] 75.8%
2990 and 4050: cell count [6, 39]
